ChEMBL document CHEMBL3433997, “St. Jude Leishmania screening dataset” (2016)
Values joined by “and” are separate entries in the source; they are usually repeats but may differ in a detail not shown here. Identical values can stand only once.

Assays:
Assay type in all cases: functional
[1] = target: Solute carrier family 2, facilitated glucose transporter member 1 (Homo sapiens) (UniProt P11166); assay: ST_JUDE_LEISH: Cytotoxicity at 2uM final concentration against transgenic Leishmania Mexicana promastigotes LmGLUT1 that are glucose transport deficient and complemented with the human glucose transporter GLUT1. Activity is measured by DNA content using SYBR green in vitro
Sequence of Solute carrier family 2, facilitated glucose transporter member 1 (Homo sapiens) (P11166 whole entry): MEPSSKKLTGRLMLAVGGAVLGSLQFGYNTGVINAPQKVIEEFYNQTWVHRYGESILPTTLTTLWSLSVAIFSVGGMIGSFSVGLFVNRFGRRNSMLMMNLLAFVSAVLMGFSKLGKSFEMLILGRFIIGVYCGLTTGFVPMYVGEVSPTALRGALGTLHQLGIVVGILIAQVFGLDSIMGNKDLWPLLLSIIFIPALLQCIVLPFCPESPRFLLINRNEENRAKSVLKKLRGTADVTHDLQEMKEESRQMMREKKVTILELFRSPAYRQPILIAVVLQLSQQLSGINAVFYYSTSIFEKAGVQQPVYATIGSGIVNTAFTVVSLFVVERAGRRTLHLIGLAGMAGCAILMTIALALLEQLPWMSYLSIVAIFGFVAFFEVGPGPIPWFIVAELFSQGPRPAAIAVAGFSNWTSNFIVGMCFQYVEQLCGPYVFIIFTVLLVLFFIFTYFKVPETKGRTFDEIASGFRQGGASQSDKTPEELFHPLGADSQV

[2] = target: Hexose transporter 1 (Plasmodium falciparum) (UniProt O97467); assay: ST_JUDE_LEISH: Cytotoxicity at 2uM final concentration against transgenic Leishmania Mexicana promastigotes LmPfHT that are glucose transport deficient and complemented with the Plasmodium falciparum hexose transporter. Activity is measured by DNA content using SYBR green in vitro
[3] = target: Glucose transporter (Leishmania mexicana) (UniProt O61059); assay: ST_JUDE_LEISH: Cytotoxicity at 2uM final concentration against transgenic Leishmania Mexicana promastigotes LmGT2 that are glucose transport deficient and complemented with the L. Mexicana glucose transporter 2. Activity is measured by DNA content using SYBR green in vitro

Compound	inhibition [1]	inhibition [2]	inhibition [3]
COc1ccc(C[C@@H](C)NC[C@H](O)c2cccc(Cl)c2)cc1F	0.83% and 1.3%	3.32% and 5.02%	0.88% and 0.58%
O=C(/C=C/c1ccc(Cl)c(Cl)c1)N1CCC(CN2CCC(c3c(Br)[nH]c4ccccc34)CC2)CC1	2.44%	0.45%	0.55%
Cn1nc(C(F)(F)F)cc1-c1ccc(C(=O)NC2CCC(CN3CCC(c4c[nH]c5ccccc45)CC3)CC2)s1 (stereo not drawn)	6.48%	4.44%	2.24%
O=C(NC1CCC(CN2CCC(c3c[nH]c4ccccc34)CC2)CC1)c1cc(-c2cccc(Cl)c2)n(-c2ccc(Cl)cc2Cl)n1 (stereo not drawn)	1.34%	-0.46%	0.47%
CC[C@H]1CN2CC[C@@H]1C[C@H]2[C@H](O)c1cc(-c2ccc(F)cc2)nc2ccc(O)cc12	-0.76%	0.53%	-0.19%
C=C[C@H]1CN2CC[C@H]1C[C@H]2[C@H](OS(=O)(=O)O)c1ccnc2ccccc12	9.31%	8.07%	9.07%
CCC1CN2CCc3cc(OC)c(OC)cc3C2CC1CC1NCCc2cc(OC)c(OC)cc21 (stereo not drawn)	96.6%	96%	93.1%
O=C(NC1CCC(CN2CCC(c3c[nH]c4ccccc34)CC2)CC1)c1cc(-c2ccccc2Cl)n(-c2cccc(Cl)c2)n1 (stereo not drawn)	3.93%	2.86%	1.71%
Cc1[nH]c2c(C)cc(NS(C)(=O)=O)cc2c1C1CCN(CC2CCN(C(=O)/C=C/c3ccc(Cl)c(Cl)c3)CC2)CC1	1.48%	3.63%	4.65%
CC(=O)Nc1ccc(CN2CCC(N(C)c3ccc(NC(=O)c4cccc(C)c4)cc3)CC2)cc1	8.7%	10.9%	9.57%
Cc1[nH]c2ccccc2c1C1=CCN(CCCCC23CCCc4cccc(c42)NC3=O)CC1 (stereo not drawn)	2.64%	2.98%	2.47%
CC(Cc1ccc(SCCSc2ccccc2)cc1)NCC(O)c1cccc(Cl)c1 (stereo not drawn)	0.69%	-0.5%	1.16%
O=C(/C=C/c1ccc([N+](=O)[O-])cc1)NC1CCC(CN2CCC(c3c[nH]c4ccccc34)CC2)CC1 (stereo not drawn)	2.8% and -1.4%	1.89% and -2.18%	0.45%
O=C(Nc1ccccc1C(F)(F)F)NC1CCC(CN2CCC(c3c[nH]c4ccccc34)CC2)CC1 (stereo not drawn)	7.14% and 3.61%	4.94% and 7.06%	2.99% and -1.24%
CC(C)CNCc1cccc(-c2cccc(CN(C(=O)Nc3ccccc3)C3CCN(Cc4ccccc4)CC3)c2)c1	1.9%	1.81%	5.06%
COC(=O)c1ccc(CC(C)NCC(O)c2cccc(SC(F)(F)F)c2)cc1 (stereo not drawn)	2.85%	4.05%	4.01%

Compound	inhibition [1]	inhibition [2]	inhibition [3]
Cc1ccccc1C1=CCN(CCCN2c3ccccc3Sc3ccc(Cl)cc32)CC1	6.62%	5.58%	1.49%
COC(=O)/C=C/C(=O)N[C@@H]1CC[C@@]2(O)[C@H]3Cc4ccc(O)c5c4[C@@]2(CCN3CC2CC2)[C@H]1O5	4.79%	5.03%	6.57%
CC1(CCCCN2CC=C(c3c[nH]c4ccccc34)CC2)C(=O)Nc2ccccc21 (stereo not drawn)	0.6%	-0.08%	2.1%
Cc1nc(-c2ccc(-c3ccc(C(=O)Nc4ccc5c(c4)C4(CCNCC4)CO5)cc3)c(C)c2)no1	2.05%	5.12%	1.93%
CC(Cc1ccc(C(C)(C)C)cc1)NCC(O)c1ccccc1 (stereo not drawn)	2.91%	-0.46%	0.43%
CCc1ccc(CN2CCC(CN(C(=O)c3ccccc3)c3ccc(Cl)cc3)CC2)cc1	8.24%	5.97%	5.04%
Cc1cc(NC(=O)[C@@H](Nc2ccc(C#N)c3ccccc23)C2CCCCC2)ccc1F	-1.97%	-0.16%	-0.25%
CC(Cc1ccc(C2=CCNCC2)cc1)NCC(O)c1cccc(C(F)(F)F)c1 (stereo not drawn)	-2.15%	-1.67%	-0.93%
Cc1[nH]c2cc(Cl)ccc2c1C1=CCN(CCCCC2(C)C(=O)Nc3c(F)cccc32)CC1 (stereo not drawn)	1.41%	0.61%	0.45%
FC(F)(F)c1cccc(N2CCC(CN3CCC(c4c[nH]c5ccccc45)CC3)CC2)n1	7.61%	6.91%	7.85%
CN1CC=C(C=Cc2c[nH]c3ccccc23)CC1	0.96%	2.14%	3.25%
CC(=O)C1(c2ccccc2)CCN(CCC2(c3ccc(Cl)c(Cl)c3)CN(C(=O)C3CCCC3)CCO2)CC1 (stereo not drawn)	4.09%	3.1%	0.75%
Oc1ccc2[nH]cc(C3=CCN(Cc4ccccc4)CC3)c2c1	11.2%	10.5%	10.4%
Cc1c(C)c2c(c(C)c1O)CC[C@](C)(C(=O)N1CCC(CN3CCC(c4c[nH]c5ccccc45)CC3)CC1)O2	3.34%	4.94%	0.9%
CC[C@H]1CN2CC[C@H]1C[C@H]2[C@H](O)c1cc(-c2cccc(F)c2)nc2ccc(OC)cc12	8.98%	7.25%	5.44%
